Source: the supplement of paper PMC10849652
Of roughly 7,900 targets only a part is listed; those with a hit were picked by preference. About 0.6% of all pairs of compound and target were hits. A number with no mark means an inactive call.

Tests used:
Experiment in all cases: log2 fold change, soluble protein after heating vs DMSO (PISA); higher = thermal stabilisation; K562 cells, 10 uM, 30 min; active = over 0.2 and 3.5 SD of the protein, either way, in both replicates (recomputed)
[1] = compound: Cc1ccc(NC(=O)c2ccc(CN3CC[C@H](N(C)C)C3)c(C(F)(F)F)c2)cc1Nc1nccc(-c2cncnc2)n1 [bafetinib]
Summary of the method: (§1)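 K562 cells at 2×10^6 cells/mL were treated for 30 min with 10 μM compound, and aliquots were heated for 3 min over 48°C-58°C before pooling. Extraction used PBS with 0.5% NP-40 at 4°C, and soluble protein was the supernatant after 21,000xg for 90 min, measured by TMTpro 16plex LC-MS/MS with channel sums equalised. Thermal stability values, relative to control samples and from duplicates, are log2 fold changes.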

[2] = compound: Cc1cccc(CC(=O)N2CCc3c2ccc(-c2cn(C)c4ncnc(N)c24)c3F)n1
Summary of the method: as §1

[3] = compound: Cc1cn(-c2cc(NC(=O)c3ccc(C)c(Nc4nccc(-c5cccnc5)n4)c3)cc(C(F)(F)F)c2)cn1 [nilotinib]
Summary of the method: as §1

[4] = compound: Cc1nc(Nc2n[nH]c3c2CN(C(=O)N[C@H](CN(C)C)c2ccccc2)C3(C)C)c2sccc2n1
Summary of the method: as §1

[5] = compound: Cc1nc(Nc2ncc(C(=O)Nc3c(C)cccc3Cl)s2)cc(N2CCN(CCO)CC2)n1 [dasatinib]
Summary of the method: as §1

[6] = compound: Cc1ncc(-c2ccnc(Nc3ccc(S(C)(=O)=O)cc3)n2)n1C(C)C
Summary of the method: as §1

[7] = compound: Cn1cc(-c2ccc3c(c2)CCN3C(=O)Cc2cccc(C(F)(F)F)c2)c2c(N)ncnc21
Summary of the method: as §1

[8] = compound: Cn1cc(-c2ccc3nnc(C(F)(F)c4ccc5ncccc5c4)n3n2)cn1
Summary of the method: as §1

[9] = compound: Cn1cncc1[C@@](N)(c1ccc(Cl)cc1)c1ccc2c(c1)c(-c1cccc(Cl)c1)cc(=O)n2C [tipifarnib]
Summary of the method: as §1

[10] = compound: FC(F)(F)c1ccc(/C=C/c2nc(COc3ccc(CCCCn4ccnn4)cc3)co2)cc1 [mubritinib]
Summary of the method: as §1

[11] = compound: NC(=O)Nc1cc(-c2cccc(F)c2)sc1C(=O)N[C@H]1CCCNC1
Summary of the method: as §1

[12] = compound: NC(=O)c1cnc(N[C@@H]2CCCC[C@@H]2N)nc1Nc1cccc(-n2nccn2)c1
Summary of the method: as §1

[13] = compound: NC1(c2ccc(-c3nc4ccn5c(=O)[nH]nc5c4cc3-c3ccccc3)cc2)CCC1
Summary of the method: as §1

[14] = compound: NCC(=O)Nc1ccc(-n2nc(C(F)(F)F)cc2-c2ccc3c(ccc4ccccc43)c2)cc1
Summary of the method: as §1

[15] = compound: Nc1ccccc1NC(=O)c1ccc(CNC(=O)OCc2cccnc2)cc1 [entinostat]
Summary of the method: as §1

[16] = compound: O=C(CCCCCCC(=O)Nc1ccccc1)NO [vorinostat]
Summary of the method: as §1

[17] = compound: O=C(CCCCCCNC(=O)c1cnc(N(c2ccccc2)c2ccccc2Cl)nc1)NO [citarinostat]
Summary of the method: as §1

[18] = compound: O=C(O)c1ccc2c(c1)nc(Nc1cccc(Cl)c1)c1ccncc12 [silmitasertib]
Summary of the method: as §1

[19] = compound: O=C1NC(=O)C(c2cnc3ccccn23)=C1c1cn2c3c(cc(F)cc13)CN(C(=O)N1CCCCC1)CC2
Summary of the method: as §1

[20] = compound: c1cc(OCCN2CCCCC2)cc(-c2n[nH]c3ccc(-c4nnc[nH]4)cc23)c1
Summary of the method: as §1

Chain of UniProt Q8WV07 (Q8WV07 whole entry, looked up): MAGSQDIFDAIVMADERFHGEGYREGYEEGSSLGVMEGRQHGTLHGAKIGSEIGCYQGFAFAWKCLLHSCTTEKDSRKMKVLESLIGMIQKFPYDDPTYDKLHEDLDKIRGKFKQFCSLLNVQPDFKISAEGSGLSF
Chain of UniProt P23368 (P23368 whole entry, looked up): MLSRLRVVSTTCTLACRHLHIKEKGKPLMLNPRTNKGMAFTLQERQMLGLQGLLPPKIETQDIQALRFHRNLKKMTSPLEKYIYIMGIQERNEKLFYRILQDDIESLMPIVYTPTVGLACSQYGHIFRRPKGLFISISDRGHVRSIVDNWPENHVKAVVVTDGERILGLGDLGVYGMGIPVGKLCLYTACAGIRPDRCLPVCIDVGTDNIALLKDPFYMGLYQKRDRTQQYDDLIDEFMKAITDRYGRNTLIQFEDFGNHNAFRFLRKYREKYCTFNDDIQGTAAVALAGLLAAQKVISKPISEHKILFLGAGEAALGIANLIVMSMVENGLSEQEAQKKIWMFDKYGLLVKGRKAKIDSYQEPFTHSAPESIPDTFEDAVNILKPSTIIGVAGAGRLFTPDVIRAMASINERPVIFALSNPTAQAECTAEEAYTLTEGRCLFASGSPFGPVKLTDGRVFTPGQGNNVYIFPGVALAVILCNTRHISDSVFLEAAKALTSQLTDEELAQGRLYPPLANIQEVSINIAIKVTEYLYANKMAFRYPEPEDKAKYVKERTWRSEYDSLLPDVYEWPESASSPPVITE
Chain of UniProt Q13257 (Q13257 whole entry, looked up): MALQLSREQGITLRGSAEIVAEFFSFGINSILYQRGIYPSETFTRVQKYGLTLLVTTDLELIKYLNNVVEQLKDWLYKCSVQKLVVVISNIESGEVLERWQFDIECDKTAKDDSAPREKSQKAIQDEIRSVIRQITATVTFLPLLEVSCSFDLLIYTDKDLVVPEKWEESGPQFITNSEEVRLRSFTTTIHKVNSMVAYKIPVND
Chain of UniProt Q86UP2 (Q86UP2 whole entry, looked up): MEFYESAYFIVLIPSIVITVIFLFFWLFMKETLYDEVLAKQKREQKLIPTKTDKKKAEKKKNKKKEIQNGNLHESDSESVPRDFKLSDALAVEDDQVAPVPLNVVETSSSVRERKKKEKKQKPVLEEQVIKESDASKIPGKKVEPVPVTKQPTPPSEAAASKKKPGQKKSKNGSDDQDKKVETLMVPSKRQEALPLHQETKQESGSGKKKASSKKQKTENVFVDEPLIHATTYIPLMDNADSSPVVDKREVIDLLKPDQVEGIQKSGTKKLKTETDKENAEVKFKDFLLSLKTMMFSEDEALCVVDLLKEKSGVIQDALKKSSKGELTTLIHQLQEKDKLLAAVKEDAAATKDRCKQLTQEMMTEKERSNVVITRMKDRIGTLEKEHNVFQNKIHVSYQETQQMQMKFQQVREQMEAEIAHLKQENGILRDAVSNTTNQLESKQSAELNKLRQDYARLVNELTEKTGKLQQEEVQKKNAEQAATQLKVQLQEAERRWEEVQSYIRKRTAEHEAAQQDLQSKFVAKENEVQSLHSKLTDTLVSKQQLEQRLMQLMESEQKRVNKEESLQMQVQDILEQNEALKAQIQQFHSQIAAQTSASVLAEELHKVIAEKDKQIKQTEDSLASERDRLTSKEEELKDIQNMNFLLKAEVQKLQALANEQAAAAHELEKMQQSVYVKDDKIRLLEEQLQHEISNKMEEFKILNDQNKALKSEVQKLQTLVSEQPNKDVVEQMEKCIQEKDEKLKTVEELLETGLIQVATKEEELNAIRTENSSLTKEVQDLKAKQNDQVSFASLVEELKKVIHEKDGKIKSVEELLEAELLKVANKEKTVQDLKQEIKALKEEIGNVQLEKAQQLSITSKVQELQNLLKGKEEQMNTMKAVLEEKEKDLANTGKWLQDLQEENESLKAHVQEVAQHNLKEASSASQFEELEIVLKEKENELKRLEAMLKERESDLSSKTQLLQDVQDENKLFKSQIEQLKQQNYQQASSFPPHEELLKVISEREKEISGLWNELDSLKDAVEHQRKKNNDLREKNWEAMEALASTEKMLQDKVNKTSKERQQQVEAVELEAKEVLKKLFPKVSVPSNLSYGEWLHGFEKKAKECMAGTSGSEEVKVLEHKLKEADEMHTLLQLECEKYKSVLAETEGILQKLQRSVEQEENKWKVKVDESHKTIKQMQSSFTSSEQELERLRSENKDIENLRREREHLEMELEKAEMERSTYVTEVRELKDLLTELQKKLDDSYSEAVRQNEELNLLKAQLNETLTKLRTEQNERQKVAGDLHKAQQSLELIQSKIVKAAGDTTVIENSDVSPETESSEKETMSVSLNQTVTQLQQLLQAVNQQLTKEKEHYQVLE
Chain of UniProt O00629 (O00629 whole entry, looked up): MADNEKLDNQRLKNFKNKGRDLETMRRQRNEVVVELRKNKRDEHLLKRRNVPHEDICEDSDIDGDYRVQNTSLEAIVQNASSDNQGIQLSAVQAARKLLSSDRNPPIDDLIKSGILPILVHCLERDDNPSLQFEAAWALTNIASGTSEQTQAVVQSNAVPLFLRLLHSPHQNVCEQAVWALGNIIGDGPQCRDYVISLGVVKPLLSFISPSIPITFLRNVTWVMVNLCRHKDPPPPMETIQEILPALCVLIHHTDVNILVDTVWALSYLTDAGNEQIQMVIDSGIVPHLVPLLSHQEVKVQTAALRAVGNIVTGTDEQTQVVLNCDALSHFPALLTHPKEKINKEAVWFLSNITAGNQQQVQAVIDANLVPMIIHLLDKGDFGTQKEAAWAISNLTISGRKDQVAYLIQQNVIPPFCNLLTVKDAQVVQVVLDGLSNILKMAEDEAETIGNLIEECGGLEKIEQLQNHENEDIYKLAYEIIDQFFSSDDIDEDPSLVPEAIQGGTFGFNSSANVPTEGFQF
Chain of UniProt Q86V48 (Q86V48 whole entry, looked up): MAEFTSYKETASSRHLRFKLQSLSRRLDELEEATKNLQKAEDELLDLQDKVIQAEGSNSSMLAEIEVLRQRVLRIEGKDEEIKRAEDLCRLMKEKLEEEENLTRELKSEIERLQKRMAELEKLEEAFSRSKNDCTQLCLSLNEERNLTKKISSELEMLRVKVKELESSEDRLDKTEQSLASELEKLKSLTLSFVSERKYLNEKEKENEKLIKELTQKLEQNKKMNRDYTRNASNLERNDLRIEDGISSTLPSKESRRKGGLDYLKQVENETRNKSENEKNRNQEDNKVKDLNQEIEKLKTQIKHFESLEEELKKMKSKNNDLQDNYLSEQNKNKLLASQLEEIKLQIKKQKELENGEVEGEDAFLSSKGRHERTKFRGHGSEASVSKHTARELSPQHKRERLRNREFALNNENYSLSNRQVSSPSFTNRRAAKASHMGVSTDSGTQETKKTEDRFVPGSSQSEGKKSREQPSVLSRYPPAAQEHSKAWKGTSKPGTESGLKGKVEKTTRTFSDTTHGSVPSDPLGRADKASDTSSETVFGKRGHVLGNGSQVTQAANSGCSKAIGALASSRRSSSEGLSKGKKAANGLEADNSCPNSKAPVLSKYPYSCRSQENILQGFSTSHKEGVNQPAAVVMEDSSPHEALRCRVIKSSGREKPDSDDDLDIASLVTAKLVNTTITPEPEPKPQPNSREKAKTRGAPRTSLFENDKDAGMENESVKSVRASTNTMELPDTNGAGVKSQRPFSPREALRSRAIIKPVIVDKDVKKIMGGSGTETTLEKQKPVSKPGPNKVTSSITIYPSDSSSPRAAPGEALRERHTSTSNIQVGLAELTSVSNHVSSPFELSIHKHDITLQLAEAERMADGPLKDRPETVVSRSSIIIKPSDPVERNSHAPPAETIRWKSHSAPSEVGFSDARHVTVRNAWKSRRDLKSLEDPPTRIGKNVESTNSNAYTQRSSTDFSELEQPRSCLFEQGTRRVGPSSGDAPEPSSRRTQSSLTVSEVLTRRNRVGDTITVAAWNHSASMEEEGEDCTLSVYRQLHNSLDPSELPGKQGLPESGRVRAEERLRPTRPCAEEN
Chain of UniProt P14174 (P14174 whole entry, looked up): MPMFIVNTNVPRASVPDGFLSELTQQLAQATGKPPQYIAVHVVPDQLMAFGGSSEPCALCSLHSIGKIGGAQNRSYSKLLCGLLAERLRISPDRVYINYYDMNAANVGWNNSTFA
Chain of UniProt Q9H9P8 (Q9H9P8 whole entry, looked up): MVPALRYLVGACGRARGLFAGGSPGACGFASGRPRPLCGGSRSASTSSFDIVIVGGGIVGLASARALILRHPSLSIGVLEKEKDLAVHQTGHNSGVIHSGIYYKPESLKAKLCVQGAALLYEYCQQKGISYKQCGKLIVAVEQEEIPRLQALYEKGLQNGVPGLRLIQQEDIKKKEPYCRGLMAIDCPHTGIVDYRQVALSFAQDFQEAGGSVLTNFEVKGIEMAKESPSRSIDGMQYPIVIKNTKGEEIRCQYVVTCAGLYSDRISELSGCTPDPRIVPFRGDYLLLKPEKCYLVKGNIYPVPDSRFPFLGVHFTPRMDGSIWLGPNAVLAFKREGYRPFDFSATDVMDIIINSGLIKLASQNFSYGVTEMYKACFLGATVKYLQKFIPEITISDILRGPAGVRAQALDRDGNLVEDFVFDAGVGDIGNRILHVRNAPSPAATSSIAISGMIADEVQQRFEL
Chain of UniProt Q9HCC0 (Q9HCC0 whole entry, looked up): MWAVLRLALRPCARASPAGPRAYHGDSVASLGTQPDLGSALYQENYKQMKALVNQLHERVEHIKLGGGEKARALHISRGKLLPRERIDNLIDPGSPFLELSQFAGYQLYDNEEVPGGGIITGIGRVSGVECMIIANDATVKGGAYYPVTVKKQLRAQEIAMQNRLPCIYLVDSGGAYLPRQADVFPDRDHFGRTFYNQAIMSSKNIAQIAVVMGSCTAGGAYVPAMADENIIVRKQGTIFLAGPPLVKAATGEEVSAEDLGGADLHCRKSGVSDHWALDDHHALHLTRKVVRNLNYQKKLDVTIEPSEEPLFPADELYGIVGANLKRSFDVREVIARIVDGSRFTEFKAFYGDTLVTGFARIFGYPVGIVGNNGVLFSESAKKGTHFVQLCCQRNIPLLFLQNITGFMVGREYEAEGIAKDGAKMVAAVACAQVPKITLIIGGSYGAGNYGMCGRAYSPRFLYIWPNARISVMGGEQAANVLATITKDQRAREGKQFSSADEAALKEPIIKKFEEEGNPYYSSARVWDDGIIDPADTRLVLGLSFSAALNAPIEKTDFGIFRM

| Target | log2 fold change [1] | log2 fold change [2] | log2 fold change [3] | log2 fold change [4] | log2 fold change [5] | log2 fold change [6] | log2 fold change [7] | log2 fold change [8] | log2 fold change [9] | log2 fold change [10] | log2 fold change [11] | log2 fold change [12] | log2 fold change [13] | log2 fold change [14] | log2 fold change [15] | log2 fold change [16] | log2 fold change [17] | log2 fold change [18] | log2 fold change [19] | log2 fold change [20] |
| --- | --- | --- | --- | --- | --- | --- | --- | --- | --- | --- | --- | --- | --- | --- | --- | --- | --- | --- | --- | --- |
| MAPK12 (UniProt P53778) | -0.037 | 0.008 | -0.054 | -0.254 | -0.079 | -0.035 | 0.34 (active) | -0.077 | -0.007 | 0.061 | -0.076 | -0.095 | -0.09 | 0.014 | 0.012 | 0.08 | 0.046 | -0.006 | 0.348 (active) | 0.018 |
| MAD2L1 (UniProt Q13257) | -0.054 | 0.018 | -0.082 | -0.042 | -0.06 | -0.012 | -0.001 | 0.009 | -0.055 | 0.042 | -0.013 | -0.09 | -0.193 | -0.124 | 0.036 | 0.021 | 0.014 | 0.072 | -0.032 | 0.006 |
| LTO1 (UniProt Q8WV07) | -0.013 | -0.004 | -0.036 | -0.072 | 0 | 0.039 | -0.025 | -0.02 | -0.063 | 0.038 | -0.077 | 0.009 | -0.011 | 0.094 | -0.097 | 0.005 | 0.044 | 0.158 | -0.015 | -0.126 |
| ME2 (UniProt P23368) | -0.012 | -0.087 | 0.138 | 0.029 | -0.052 | -0.015 | -0.076 | 0.001 | 0.107 | -0.074 | -0.015 | -0.034 | 0.07 | -0.033 | -0.013 | 0.058 | 0.025 | 0.186 | -0.017 | -0.093 |
| LEO1 (UniProt Q8WVC0) | -0.003 | 0.008 | -0.125 | -0.045 | 0.049 | -0.094 | -0.026 | 0.023 | -0.009 | 0.035 | 0.003 | -0.06 | -0.028 | -0.11 | 0.005 | 0.088 | 0.009 | 0.068 | -0.153 | -0.055 |
| MIF (UniProt P14174) | 0.012 | 0.034 | 0.088 | 0 | 0.052 | -0.052 | 0.067 | 0.076 | -0.029 | 0.021 | -0.059 | 0.092 | 0.103 | 0.048 | 0.099 | -0.085 | -0.013 | 0.036 | -0.196 | 0.063 |
| MAP4 (UniProt P27816) | 0.008 | 0.005 | 0.008 | 0.008 | 0.049 | -0.01 | -0.033 | -0.029 | 0 | -0.007 | 0.039 | 0.002 | 0.04 | 0.025 | -0.015 | -0.013 | -0.007 | -0.018 | 0.003 | -0.014 |
| KTN1 (UniProt Q86UP2) | 0.042 | 0.013 | -0.117 | 0.055 | -0.013 | 0.063 | -0.081 | -0.03 | -0.064 | -0.032 | 0.036 | 0.06 | 0.035 | -0.038 | 0.05 | 0.027 | 0.033 | 0.06 | 0.148 | -0.189 |
| LUZP1 (UniProt Q86V48) | -0.075 | -0.028 | -0.086 | -0.35 | 0.106 | 0.21 | -0.129 | -0.104 | 0.186 | -0.055 | 0.055 | 0.089 | 0.087 | 0.058 | -0.081 | -0.119 | – | 0.114 | 0.084 | – |
| KPNA4 (UniProt O00629) | -0.111 | 0.021 | 0.04 | -0.155 | -0.017 | -0.033 | 0.021 | 0.032 | -0.004 | 0.093 | -0.06 | -0.054 | -0.072 | -0.053 | -0.01 | 0.019 | 0.051 | 0.065 | -0.017 | -0.111 |
| MCCC2 (UniProt Q9HCC0) | -0.047 | -0.062 | 0.035 | -0.012 | 0.058 | -0.047 | 0.04 | 0.028 | -0.005 | -0.015 | 0.047 | -0.014 | 0.036 | 0.06 | 0.005 | -0.043 | 0.083 | 0.025 | 0.006 | -0.024 |
| IKZF1 (UniProt Q13422) | -0.062 | -0.004 | 0.237 | -0.347 | -0.121 | -0.112 | 0.072 | 0.119 | -0.026 | -0.07 | 0.164 | -0.084 | 0.21 | -0.03 | 0.064 | 0.003 | 0.019 | -0.202 | 0.004 | -0.061 |
| KIF1B isoform 4 (UniProt O60333) | -0.056 | -0.004 | 0.01 | 0.073 | -0.066 | -0.064 | -0.044 | 0.033 | -0.004 | -0.004 | 0.043 | -0.059 | -0.16 | -0.03 | 0.011 | 0.063 | 0.054 | 0.009 | -0.037 | -0.062 |
| L2HGDH (UniProt Q9H9P8) | -0.089 | -0.037 | 0.06 | 0.002 | -0.046 | -0.002 | 0.077 | 0.053 | 0.021 | 0.061 | -0.035 | -0.026 | -0.145 | 0.007 | -0.012 | -0.014 | 0.029 | 0.15 | -0.053 | 0.029 |
| MARCKS (UniProt P29966) | -0.102 | -0.133 | 0.053 | -0.003 | 0.022 | -0.007 | 0.033 | 0.034 | -0.002 | -0.017 | -0.018 | 0.108 | 0.038 | 0.07 | -0.074 | -0.159 | 0.062 | -0.021 | 0.031 | -0.08 |
| INPP5B (UniProt P32019) | 0.103 | -0.059 | -0.077 | 0.001 | -0.111 | 0.014 | -0.005 | -0.032 | 0.072 | 0.018 | 0.106 | -0.066 | -0.003 | -0.108 | 0 | 0.128 | -0.016 | 0.167 | 0.118 | 0.014 |
